Measured values reported in PubChem BioAssay AID652040 (Broad Institute, 2013).
Entries with a potency or affinity are not part of this list. Activity calls are given as the source filed them.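 Rule for the calls: active = falling luciferase signal whose fitted half-maximal concentration is at most twice the top tested dose; inconclusive = flat inhibition between 30 and 70% or a poor curve fit; inactive = the rest.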

Experiment: off-target signal loss in HeLa-CEM21 co-culture – HeLa F-luc CTL cells, cherry-picked, counter-screen for HIV-1 Env fusion inhibitor project, dose response (AID 652040);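 note: 0% = median of neutral control wells and -100% = doxycycline 40 µg/mL wells; more negative values mean stronger loss of luciferase signal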
Conditions: HeLa-F-luc CTL cells with CEM21, firefly luciferase counterscreen; series mostly up to 35 µM; activity change, negative = inhibition: at the top concentration

SMILES	activity change, negative = inhibition
CCC(=NCCc1c[nH]c2ccccc12)c1c(O)n(C)c(=O)n(C)c1=O	45.4% (inactive)
CCC(=NCc1ccc(F)cc1)c1c(O)n(C)c(=O)n(C)c1=O	-4.39% (inactive)
Cn1nc(-c2ccc(OCC(=O)N3CCN(Cc4ccccc4)CC3)cc2)c2ccccc2c1=O	13.6% (inactive)
